The assay can be described thus: PhoP regulon inhibitors in S. Typhimurium, late-stage follow-up, synthesized compounds, set 5 (AID 463176).

The structures appear in SMILES notation. Active and inactive are the calls of the source.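 Rule for the calls: active = inhibition above 30% at one or more tested concentrations in the dose response; inactive = inhibition below 30% at every tested concentration.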

Consider `O=C1C2=C(Nc3ccccc3SC2c2cccnc2)c2ccccc21` (stereo unspecified), for which the molecule was classed as inactive. For `O=C1C2=C(Nc3ccccc3SC2c2cccc(Br)c2)c2ccccc21` (stereo unspecified) the value was “inactive”.

Take `O=C1C2=C(Nc3ccccc3SC2c2ccc(Cl)cc2)c2ccccc21` (stereo unspecified): the molecule was classed as inactive. For `COc1cccc(NC(=O)N2CCCN(Cc3ccccc3F)C2)c1` the value was “inactive”; for `Cc1ccc(C2Sc3ccccc3N=C3c4ccccc4CC32)cc1` (stereo unspecified), “inactive”; for `Clc1ccc(C2Sc3ccccc3N=C3c4ccccc4CC32)cc1` (stereo unspecified), “inactive”.

For the origin of these results see PubChem BioAssay AID463176 (Southern Research Specialized Biocontainment Screening …, 2010).
